Assays:
Settings in all cases: concentration: 1 μM, replicates: in singlicate; n = 1
STK36 = tested on: STK36
STK39 = tested on: STK39
SYK = tested on: SYK
SgK110 = tested on: SgK110
TAK1 = tested on: T1, TAK1
T1 construct: gene MAP3K7

TAOK1 = tested on: TAOK1
TAOK2 = tested on: TAOK2
TAOK3 = tested on: TAOK3
TBK1 = tested on: TBK1
TEC = tested on: TEC
TESK1 = tested on: TESK1
TGFBR1 = tested on: TGFBR1
TGFBR2 = tested on: TGFBR2
TIE1 = tested on: TIE1
TIE2 = tested on: T2, TIE2
T2 construct: gene TEK

TLK1 = tested on: TLK1
TLK2 = tested on: TLK2
TNIK = tested on: TNIK
TNK1 = tested on: TNK1
TNK2 = tested on: TNK2
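Note: KINOMEscan kinase panel screen.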

Structure (SMILES)	%Inh (STK36)	%Inh (STK39)	%Inh (SYK)	%Inh (SgK110)	%Inh (TAK1)	%Inh (TAOK1)	%Inh (TAOK2)	%Inh (TAOK3)	%Inh (TBK1)	%Inh (TEC)	%Inh (TESK1)	%Inh (TGFBR1)	%Inh (TGFBR2)	%Inh (TIE1)	%Inh (TIE2)	%Inh (TLK1)	%Inh (TLK2)	%Inh (TNIK)	%Inh (TNK1)	%Inh (TNK2)
c1ccc(-c2n[nH]cc2Nc2ccnc3ccccc23)nc1 [GW694077]	0%	8%	16%	0%	91.6%	66%	21%	10%	0%	0%	11%	5%	56%	0%	0%	0%	0%	42%	0%	1%
CCc1ccc(-c2ccc3c(c2)-c2c(cnn2C)S(=O)(=O)N3C)cc1	0%	0%	0%	0%	4%	0%	0%	0%	8%	0%	3%	0%	2%	33%	0%	0%	0%	8%	0%	0%
Fc1ccc(-c2ncn(C3CCNCC3)c2-c2ccnc(Oc3ccc(-c4ccccc4)cc3)n2)cc1 [SB-245391]	8%	14%	0%	0%	42%	28%	6%	20%	8%	5%	19%	59%	16%	46%	31%	3%	35%	11%	10%	0%
CSc1cccc2c(-c3ccncn3)c(-c3ccc(F)cc3)nn12 [GW514786]	38%	10%	42%	0%	9%	0%	0%	0%	8%	0%	31%	28%	24%	6%	0%	0%	0%	0%	8%	6%
CC(C)(C)c1ccc2nccc(Nc3cccc(O)c3)c2c1 [GW856795]	0%	14%	0%	0%	23%	100%	0%	59%	14%	12%	0%	42%	88%	0%	2%	12%	0%	0%	19%	0%
Cc1ccc(C)c(NC(=O)NC2CCN(c3ccnc(Nc4ccc(F)cc4)n3)C2)c1 (centres unmarked) [GSK1379720]	5%	10%	16%	11%	0%	0%	0%	0%	0%	2%	28%	12%	0%	0%	0%	0%	0%	0%	0%	21%
Cc1ccc(F)c(C(=O)Nc2cccc(-c3nn4ccccc4c3-c3ccnc(Nc4cccc(F)c4)n3)c2)c1F [GSK361061]	99.1%	18%	45%	0%	0%	33%	18%	41%	29%	75%	28%	43%	21%	55%	27%	8%	0%	29%	88%	43%
COC(=O)Nc1nc2cc(Oc3ccc(NC(=O)Nc4cc(C(F)(F)F)ccc4F)cn3)ccc2[nH]1.Cl.Cl [GW681170]	0%	3%	16%	0%	79%	0%	0%	0%	19%	0%	10%	0%	0%	93.1%	98.6%	11%	0%	0%	0%	0%
Cc1occc1-c1ncc(OC[C@@H](N)Cc2c[nH]c3ccccc23)cc1-c1ccc2[nH]nc(C)c2c1.O=C(O)C(F)(F)F [GSK682037]	0%	15%	0%	0%	97.9%	97.7%	36%	83%	0%	0%	19%	0%	0%	18%	0%	0%	0%	97.2%	15%	0%
C[C@@H]1CC[C@@H](C(=O)Nc2ccccc2)CN1c1cc(-c2ccc3c(N)n[nH]c3c2)nc(N)n1 [GSK2286062]	0%	0%	30%	0%	0%	0%	0%	10%	17%	0%	29%	0%	0%	0%	22%	0%	4%	0%	0%	0%
Cc1ccc(C(=O)Nc2ccc(Nc3ccnc4cc(-c5nccs5)ccc34)cc2O)cc1.Cl [GW494702]	35%	0%	5%	15%	0%	0%	0%	0%	0%	0%	15%	40%	0%	16%	5%	0%	0%	36%	46%	96.9%
O=C(NC1CCN(c2ccnc(Nc3ccc(F)cc3)n2)C1)c1cc2ccccc2s1 (centres unmarked) [GSK1379716]	0%	4%	42%	0%	0%	0%	0%	0%	20%	16%	31%	39%	0%	24%	0%	7%	0%	1%	0%	21%
COc1ccc(Nc2nccc(N3CCC(NC(=O)Nc4cccc(OC)c4)C3)n2)cc1 (centres unmarked) [GSK1379742]	0%	5%	25%	0%	0%	0%	0%	0%	6%	1%	36%	0%	9%	0%	0%	0%	0%	0%	0%	12%
COc1cc(Nc2nccc(-c3c(-c4cccc(NC(=O)c5c(F)cccc5F)c4)nn4ncccc34)n2)cc(OC)c1OC [GSK327238]	100%	13%	74%	69%	15%	58%	39%	63%	12%	95.2%	51%	1%	11%	90.6%	96.9%	42%	12%	80%	100%	69%
O=C(Nc1cccc(-c2nn3ncccc3c2-c2ccnc(Nc3ccccc3)n2)c1)c1c(F)cccc1F [GSK198271]	100%	0%	37%	0%	0%	90%	93.2%	97.3%	0%	95.4%	24%	0%	0%	45%	25%	22%	0%	32%	97.4%	51%
Cl.Cl.NCC(NCc1ccc(-c2ccnc3[nH]ccc23)s1)c1ccccc1 (centres unmarked) [GSK1321565]	0%	5%	23%	8%	44%	26%	0%	0%	8%	0%	18%	15%	0%	9%	0%	0%	0%	0%	0%	0%
O=C(Nc1ccccc1F)NC1CCN(c2ccnc(Nc3ccc(F)cc3)n2)CC1 [GSK1379800]	0%	0%	0%	0%	0%	0%	0%	0%	8%	0%	17%	36%	0%	6%	7%	0%	0%	0%	0%	15%

Structure (SMILES)	%Inh (STK36)	%Inh (STK39)	%Inh (SYK)	%Inh (SgK110)	%Inh (TAK1)	%Inh (TAOK1)	%Inh (TAOK2)	%Inh (TAOK3)	%Inh (TBK1)	%Inh (TEC)	%Inh (TESK1)	%Inh (TGFBR1)	%Inh (TGFBR2)	%Inh (TIE1)	%Inh (TIE2)	%Inh (TLK1)	%Inh (TLK2)	%Inh (TNIK)	%Inh (TNK1)	%Inh (TNK2)
NCCCC(NC(=O)c1cc(Br)c(-c2ccnc3[nH]ccc23)s1)c1ccccc1.O=C(O)C(F)(F)F.O=C(O)C(F)(F)F (centres unmarked) [GSK1287544]	0%	0%	0%	58%	0%	34%	0%	0%	0%	0%	16%	0%	0%	73%	15%	0%	0%	3%	0%	0%
CCCCc1nn2ncccc2c1-c1ccnc(Nc2ccc(N3CCN(C)CC3)cc2)n1 [GW684941]	91.4%	33%	0%	10%	4%	37%	47%	42%	11%	0%	39%	80%	91%	93.6%	80%	0%	0%	25%	86%	62%
COc1cc(Nc2nccc(N3CCC(NC(=O)c4cc5ccccc5s4)C3)n2)cc(OC)c1OC (centres unmarked) [GSK1379760]	32%	0%	52%	0%	12%	0%	0%	0%	3%	10%	9%	0%	0%	35%	0%	8%	18%	0%	0%	15%
COC(=O)Nc1nc2ccc(Oc3ccc(NC(=O)Nc4cc(C(F)(F)F)ccc4F)cc3)cc2n1C.Cl [GW692089]	22%	0%	52%	0%	38%	0%	0%	0%	0%	0%	0%	7%	0%	97%	97.3%	0%	33%	10%	0%	0%
COc1cccc(-c2ccc3c(NC(=O)C4CC4)n[nH]c3n2)c1 [SB-710903]	0%	17%	19%	0%	0%	30%	4%	0%	13%	0%	36%	27%	0%	0%	0%	3%	0%	82%	0%	9%
O=C(Nc1n[nH]c2cc(-c3ccoc3)ccc12)C1CC1 [SB-738481]	13%	1%	2%	0%	2%	65%	27%	15%	15%	0%	0%	0%	0%	0%	5%	7%	0%	42%	0%	0%
Cc1ccc(S(=O)(=O)Nc2ccc(Nc3nccc(Nc4cccc5[nH]ncc45)n3)cc2)cc1 [GSK581271]	0%	1%	31%	0%	0%	0%	0%	0%	9%	9%	13%	20%	91.2%	9%	0%	0%	0%	0%	0%	27%
O=C(Nc1cccc(-c2nn3ccccc3c2-c2ccnc(Nc3cccc(F)c3)n2)c1)c1c(F)ccc(F)c1Cl [GSK357952]	99.3%	35%	16%	0%	0%	33%	0%	34%	3%	60%	0%	2%	19%	48%	22%	0%	0%	0%	91.6%	21%
Cl.Cl.NCC(NC(=O)c1cc(-c2ccccc2)c(-c2ccnc3[nH]ccc23)s1)c1ccccc1 (centres unmarked) [GSK1321561]	29%	8%	5%	0%	35%	4%	0%	0%	24%	11%	16%	0%	0%	13%	0%	54%	0%	86%	0%	7%
COc1ccc(Nc2nccc(NCCNC(=O)c3cc4ccccc4s3)n2)cc1 [GSK1379896]	0%	3%	2%	24%	0%	0%	0%	0%	2%	0%	0%	0%	0%	0%	0%	0%	0%	0%	0%	4%
FC(F)(F)c1ccc(/C=C/c2cncnc2Nc2ccc3[nH]c(Cc4ccccc4)nc3c2)cc1 [GW709199]	0%	0%	10%	9%	0%	0%	0%	0%	36%	14%	2%	28%	0%	0%	15%	0%	0%	0%	0%	0%
O=C(Nc1n[nH]c2nc(-c3ccc(O)cc3)ccc12)C1CC1 [SB-710363]	15%	18%	25%	0%	21%	98.9%	79%	95.9%	19%	0%	0%	0%	0%	0%	11%	18%	0%	95.1%	0%	0%
Oc1cc(Nc2ccnc3cc(I)ccc23)ccc1F [GW552771]	0%	21%	19%	0%	0%	0%	0%	0%	0%	12%	13%	62%	99.9%	0%	0%	10%	0%	47%	4%	2%
O=C(O)C(F)(F)F.O=C(O)C(F)(F)F.O=c1[nH]ccc2nc(N[C@@H]3CCCNC3)nc(Nc3ccc(S(=O)(=O)N4CCOCC4)cc3)c12 [GSK2177277]	26%	90.6%	93.1%	95%	99.9%	99.8%	82%	99.5%	90%	38%	0%	32%	0%	66%	0%	94.3%	98.2%	99.5%	73%	26%
CN(C)Cc1ccc(-c2ccc3c(Nc4ccc(Oc5ccccn5)cc4)ccnc3c2)o1 [GW567148]	0%	0%	0%	0%	23%	0%	0%	0%	7%	49%	0%	0%	0%	19%	0%	0%	0%	20%	29%	40%
CCn1c(-c2nonc2N)nc2c(C#CC(C)(C)O)nc(OC[C@H](N)c3ccccc3)cc21 [GSK943949]	0%	5%	2%	0%	18%	64%	27%	3%	0%	0%	0%	9%	0%	0%	0%	2%	0%	4%	0%	8%
COc1cccc(C2=C(Nc3ccc(Cl)c(C(=O)O)c3)C(=O)NC2=O)c1 [SB-390769]	0%	13%	34%	57%	0%	100%	100%	100%	100%	0%	20%	0%	6%	25%	17%	5%	0%	0%	0%	17%

Reference: paper PMC5540273 (PLoS ONE, 2017)
